# Results as given in PubChem BioAssay AID1851 (National Center for Advancing Translational Sciences (NCATS), 2009).
# Out of some 16,000 compounds screened, about 5,800 (36%) were called active. Not shown: some 23% with an inconclusive outcome. The list shows a part of the results. Unmarked numbers belong to inactive results. The call rests on the fitted dose curve; in most records, active means well fitted curve in the direction sought with a large enough effect; inconclusive means small, poorly fitted or top-dose-only effect, or effect the other way; inactive means no such curve, though single readings can be large or run the other way.
# Molecular target: Cytochrome P450 2C19 (Homo sapiens) (UniProt P33261)
# Sequence (P33261 whole entry, looked up): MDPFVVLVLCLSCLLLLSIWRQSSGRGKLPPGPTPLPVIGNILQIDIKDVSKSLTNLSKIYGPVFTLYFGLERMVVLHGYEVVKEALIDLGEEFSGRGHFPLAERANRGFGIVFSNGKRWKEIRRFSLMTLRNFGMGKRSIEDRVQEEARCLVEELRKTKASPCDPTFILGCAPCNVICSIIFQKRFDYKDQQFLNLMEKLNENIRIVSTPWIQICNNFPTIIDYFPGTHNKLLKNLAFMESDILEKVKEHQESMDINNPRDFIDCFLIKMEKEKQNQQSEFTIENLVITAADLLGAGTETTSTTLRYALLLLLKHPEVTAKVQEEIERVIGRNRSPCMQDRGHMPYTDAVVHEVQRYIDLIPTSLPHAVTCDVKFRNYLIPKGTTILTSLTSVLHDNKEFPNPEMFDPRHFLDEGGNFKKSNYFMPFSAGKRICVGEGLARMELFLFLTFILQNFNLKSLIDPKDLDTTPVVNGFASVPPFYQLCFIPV
# Assay: Cytochrome panel assay with activity outcomes
# Conditions: recombinant CYP, pro-luciferin dealkylation, luminescence, p450-cyp2c19; series mostly up to 57.1 µM; activity, negative = inhibition: at the top concentration
# On the % scale 0 is the no-effect control and ±100 the full control effect.
SMILES,AC50,"activity, negative = inhibition"
COc1cc2c(C(=O)NCc3ccc(C)o3)cn(CC(C)C)c(=O)c2cc1OC,35.5 µM (active),–
Cc1ccc(NCCC(=O)c2ccc(Cl)cc2)cc1,1.41 µM (active),–
CN1CC[C@@]2(CCCN(C(=O)c3cccn3C)C2)C1,–,12.9%
Cc1ccc(NC(=S)N2CCN(C3CCCCC3)CC2)cc1,6.31 µM (active),–
Cc1c(NC(=O)C(Sc2ccccc2)c2ccccc2)cccc1[N+](=O)[O-] (centres undefined),0.891 µM (active),–
O=P(O)(CCc1ccccc1)C(O)c1ccccc1 (centres undefined),–,-48.5%
N#Cc1cc(N)ccc1Sc1ccc(Cl)cc1,3.16 µM (active),–
CS(=O)(=O)Nc1cccc(-c2nc(Nc3ccccc3)c3ccccc3n2)c1,10 µM (active),–
CCOC(=O)c1c2ccc(OCC(=O)N/N=C/c3ccc(Cl)cc3)cc2n2ccccc12,2.51 µM (active),–
NC(=O)c1nnn(Cc2cc(Cl)c(C(=O)c3ccc(Cl)cc3)c(Cl)c2)c1N,–,-30.1% [at 11.4 µM]
O=S(=O)(O)c1ccc(N=Nc2ccc3c(S(=O)(=O)O)cccc3c2O)c2ccccc12,–,-37.1% [at 11.4 µM]
Cc1ccccc1OCC(=O)NC(=S)Nc1ccc(Br)c(C)n1,inactive,–
CCn1c(COc2ccc(C)cc2)nnc1SCc1ccc(C#N)cc1,15.8 µM (active),–
COc1ccccc1CNc1ccnc(-c2ccc(N(C)C)cc2)n1,10 µM (active),–
CO[C@H]1C[C@@H](O[C@@H]2[C@H](C)[C@H](O[C@@H]3O[C@@H](C)C[C@@H](N(C)C)[C@@H]3O)[C@H](C)C[C@]3(CO3)C(=O)[C@H](C)[C@H](O)[C@H](C)[C@H](C)OC(=O)[C@@H]2C)O[C@@H](C)[C@H]1O,–,-29.6% [at 25.6 µM]
COc1ccc(Cc2ccccc2C(=O)O)c2ccccc12,–,12.2% [at 11.4 µM]
FC(F)(F)c1nc2nc(Cl)c(Cl)nc2n1CCCN1CCOCC1,–,-10.6% [at 11.4 µM]
CCC(=O)Nc1nnc(C(C)(C)C)s1,–,-3.89%
CC[N+](C)(CC)CCC[n+]1c(-c2ccccc2)c2cc(N)ccc2c2ccc(N)cc21,1.58 µM (active),–
CC(C)CCNC(=S)NC1CCCC1,10 µM (active),–
CN(Cc1ccco1)c1ccnc(-c2cccnc2)n1,6.31 µM (active),–
O=C(CNCCO)N1CCc2ccccc21,–,-20.5%
O=C(NCC1COc2ccccc2O1)C1CCN(S(=O)(=O)c2cccc3nsnc23)CC1 (centres undefined),14.1 µM (active),–
Cn1c(=O)c2c(ncn2CN2CCN(Cn3cnc4c3c(=O)n(C)c(=O)n4C)CC2)n(C)c1=O,–,-11.6% [at 11.4 µM]
